PubChem BioAssay
The source made the active and inactive calls.

Legend:
[1] = optical density shifts of acrAB sulA E. coli – strain DRC41, OD650, 48 h, E. coli filamentation inducer project, primary screen (AID 1152); settings: higher = more signal, called active from +8 up or from −8 down;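 further: E. coli MC1000 strain DRC41 lacking acrAB efflux pump and sulA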
[2] = probe aLefty1 binding on compound microarray – biochemical, small-molecule microarray, 635/667 nm fluorescence, primary screen (AID 1153); settings: higher = more signal;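 further: score merges spot fluorescence with signal-to-noise ratio from the scanned slide images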
[3] = plasmodial surface anion channel blockers, osmotic lysis – cell-based, P. falciparum Indochina, OD700, 1 h, primary screen (AID 1154); settings: P. falciparum Indochina infected RBC osmotic lysis, higher = more signal, called active from +8 up or from −8 down
[4] = plasmodial surface anion channel blockers, osmotic lysis – cell-based, P. falciparum Indochina, OD700, 2 h, primary screen (AID 1155);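 further: lysis reports solute entry through the parasite surface anion channel PSAC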; settings: P. falciparum Indochina infected erythrocytes, higher = more signal, called active from +8 up or from −8 down
[5] = changes in parasitized red cell lysis, either direction – P. falciparum Indochina, OD700, 3 h, PSAC antagonist project, primary screen (AID 1156); settings: P. falciparum-infected erythrocytes, osmotic lysis, higher = more signal, called active from +8 up or from −8 down
[6] = plasmodial surface anion channel blockers, osmotic lysis – cell-based, P. falciparum Indochina, OD700, 18 h, primary screen (AID 1157); settings: P. falciparum Indochina infected erythrocytes, osmotic lysis OD700, 18 h; higher = more signal, called active from +8 up or from −8 down
[7] = S6 kinase pathway phospho-S6 level changes – cell-based, A549, cytoblot, luminescence, serum-stimulated, primary screen (AID 1158); settings: 5 h, higher = more signal;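 further: serum-stimulated A549 lung adenocarcinoma cells; signal is phosphorylated S6 detected by cytoblot immunostaining with HRP secondary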
[8] = target: NADPH oxidase 2 (Homo sapiens) (UniProt P04839); assay: compounds shifting NOX2 Amplex Red fluorescence – cell-based, HEK293-NOX2, PMA-stimulated, NOX inhibitor project, primary screen (AID 1159); settings: 45 min, higher = more signal, called active from +8 up or from −8 down; further: test concentration not given here
Chain of NADPH oxidase 2 (Homo sapiens) (P04839 whole entry, looked up): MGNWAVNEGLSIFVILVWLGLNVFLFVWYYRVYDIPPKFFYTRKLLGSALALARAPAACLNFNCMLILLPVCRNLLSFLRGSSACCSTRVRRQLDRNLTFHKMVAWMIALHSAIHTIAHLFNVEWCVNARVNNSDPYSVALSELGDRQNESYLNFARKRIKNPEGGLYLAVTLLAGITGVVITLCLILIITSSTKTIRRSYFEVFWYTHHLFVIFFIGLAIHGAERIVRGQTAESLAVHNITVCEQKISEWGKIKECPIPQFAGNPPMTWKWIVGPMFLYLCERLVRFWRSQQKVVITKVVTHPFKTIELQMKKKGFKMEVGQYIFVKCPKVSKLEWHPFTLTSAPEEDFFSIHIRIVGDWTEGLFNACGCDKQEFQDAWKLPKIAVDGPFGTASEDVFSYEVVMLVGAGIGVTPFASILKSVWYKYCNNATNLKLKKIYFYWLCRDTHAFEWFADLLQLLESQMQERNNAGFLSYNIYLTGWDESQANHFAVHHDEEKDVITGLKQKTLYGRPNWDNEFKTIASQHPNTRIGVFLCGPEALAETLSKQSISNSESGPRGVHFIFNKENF

[9] = target: NADPH oxidase 4 (Homo sapiens) (UniProt Q9NPH5); assay: compounds shifting NOX4 Amplex Red fluorescence – cell-based, HEK293-NOX4, tetracycline-induced, NOX inhibitor project, primary screen (AID 1160); settings: HEK293-NOX4, Amplex Red H2O2 fluorescence, 45 min; higher = more signal, called active from +8 up or from −8 down
Chain of NADPH oxidase 4 (Homo sapiens) (Q9NPH5 whole entry, looked up): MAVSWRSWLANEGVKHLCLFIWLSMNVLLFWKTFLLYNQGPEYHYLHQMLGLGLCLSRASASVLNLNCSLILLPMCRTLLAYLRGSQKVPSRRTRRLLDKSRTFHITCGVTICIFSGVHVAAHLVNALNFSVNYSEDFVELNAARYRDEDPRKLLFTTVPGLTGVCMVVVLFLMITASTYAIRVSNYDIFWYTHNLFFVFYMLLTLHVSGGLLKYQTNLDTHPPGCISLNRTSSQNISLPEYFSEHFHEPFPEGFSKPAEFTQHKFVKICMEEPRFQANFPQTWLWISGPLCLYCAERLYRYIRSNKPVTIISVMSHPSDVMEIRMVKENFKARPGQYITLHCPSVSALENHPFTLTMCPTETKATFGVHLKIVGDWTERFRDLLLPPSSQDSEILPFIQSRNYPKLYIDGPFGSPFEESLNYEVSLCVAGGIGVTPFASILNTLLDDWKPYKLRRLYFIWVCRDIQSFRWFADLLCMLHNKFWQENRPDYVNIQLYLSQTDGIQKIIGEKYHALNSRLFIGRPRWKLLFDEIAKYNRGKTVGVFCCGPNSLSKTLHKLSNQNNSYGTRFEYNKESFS

[10] = target: NADPH oxidase 5 (Homo sapiens) (UniProt Q96PH1); assay: compounds shifting NOX5 Amplex Red fluorescence – cell-based, HEK293-NOX5, NOX inhibitor project, primary screen (AID 1161); settings: HEK293-NOX5, ionomycin, 45 min, higher = more signal
Chain of NADPH oxidase 5 (Homo sapiens) (Q96PH1 whole entry, looked up): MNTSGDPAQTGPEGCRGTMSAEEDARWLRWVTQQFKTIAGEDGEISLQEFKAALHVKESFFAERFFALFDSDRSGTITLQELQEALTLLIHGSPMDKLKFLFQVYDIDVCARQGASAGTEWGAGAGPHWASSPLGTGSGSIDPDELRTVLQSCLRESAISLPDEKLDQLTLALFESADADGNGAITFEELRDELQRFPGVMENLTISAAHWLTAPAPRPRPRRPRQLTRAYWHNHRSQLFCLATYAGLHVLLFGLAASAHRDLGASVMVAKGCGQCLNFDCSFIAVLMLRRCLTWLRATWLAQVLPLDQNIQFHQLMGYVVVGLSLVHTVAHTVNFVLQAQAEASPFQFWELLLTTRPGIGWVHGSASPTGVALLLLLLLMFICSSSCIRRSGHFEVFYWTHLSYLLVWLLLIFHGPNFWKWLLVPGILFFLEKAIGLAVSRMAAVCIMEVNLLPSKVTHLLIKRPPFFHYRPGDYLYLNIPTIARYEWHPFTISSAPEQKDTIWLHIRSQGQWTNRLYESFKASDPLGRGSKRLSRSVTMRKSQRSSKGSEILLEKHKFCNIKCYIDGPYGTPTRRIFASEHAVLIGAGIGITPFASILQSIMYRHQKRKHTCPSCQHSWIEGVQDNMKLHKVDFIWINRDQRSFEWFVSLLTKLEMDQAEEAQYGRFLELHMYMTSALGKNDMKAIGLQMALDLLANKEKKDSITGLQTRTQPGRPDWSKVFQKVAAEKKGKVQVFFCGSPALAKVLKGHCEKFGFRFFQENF

[11] = compound effects on lung adenocarcinoma cell viability – A549, calcein-AM fluorescence, 48 h, basal, profiling panel (AID 1162); settings: higher = more signal; further: test concentration not given here
[12] = compound effects on differentiated 3T3-L1 adipocyte viability – cell-based, 3T3-L1 adipocytes, calcein-AM fluorescence, 48 h, basal, profiling panel (AID 1163); settings: 3T3-L1 adipocytes viability, higher = more signal; further: test concentration not given here
[13] = compound effects on hepatocellular carcinoma cell viability – HepG2, calcein-AM fluorescence, 48 h, basal, profiling panel (AID 1164); settings: higher = more signal; further: test concentration not given here
[14] = compound effects on multiple myeloma cell viability – MM1S, calcein-AM fluorescence, 48 h, basal, profiling panel (AID 1165); settings: higher = more signal;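 further: viability of MM1S multiple myeloma cells under basal unstimulated conditions; test concentration not given here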
[15] = calcein-AM signal in unstimulated myeloma cells – cell-based, calcein-AM fluorescence, 48 h, PK04 Diversity Set, profiling panel (AID 1166); settings: RPMI8226 myeloma viability, higher = more signal;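 further: cells grown under basal conditions without added stimulus; test concentration not given here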
[16] = JC-1 mitochondrial signal, unstimulated HepG2 cells – cell-based, JC-1 fluorescence, 24 h, 100 nL compound, profiling panel (AID 1167); settings: HepG2 mitochondrial potential, higher = more signal; further: test concentration not given here
[17] = JC-1 mitochondrial signal, unstimulated adipocytes – cell-based, JC-1 fluorescence, 3T3-L1 adipocytes, 24 h, 100 nL compound, profiling panel (AID 1168); settings: JC-1 mitochondrial fluorescence, higher = more signal, called active from +8 up or from −8 down; further: test concentration not given here
[18] = JC-1 mitochondrial signal, unstimulated myeloma cells – cell-based, JC-1 fluorescence, RPMI8226, 24 h, 100 nL compound, profiling panel (AID 1169); settings: JC-1 mitochondrial potential fluorescence, higher = more signal; further: test concentration not given here
[19] = JC-1 mitochondrial signal, unstimulated MM1S myeloma – cell-based, JC-1 fluorescence, 24 h, 100 nL compound, profiling panel (AID 1170); settings: MM1S mitochondrial potential, higher = more signal; further: test concentration not given here
[20] = resazurin metabolic signal in A549 cells – cell-based, resazurin fluorescence, 24 h, PK04 Diversity Set, profiling panel (AID 1171); settings: A549 viability, higher = more signal, called active from +8 up or from −8 down; further: test concentration not given here

SMILES | z-score [1] | composite z-score [2] | z-score [3] | z-score [4] | z-score [5] | z-score [6] | z-score [7] | z-score [8] | z-score [9] | z-score [10] | z-score [11] | z-score [12] | z-score [13] | z-score [14] | z-score [15] | z-score [16] | z-score [17] | z-score [18] | z-score [19] | z-score [20]
O=C1NC(=O)C2C1C=CC(C(O)c1ccc(F)cc1)N2Nc1ccccn1 (stereo not given) | -1.99 (inactive) | 0.0378 | 1.02 (inactive) | 1.23 (inactive) | -0.02 (inactive) | 0.753 (inactive) | -0.727 | -1.01 (inactive) | -2.92 (inactive) | -2.12 | -1.12 | -0.182 | 0.417 | -0.416 | -0.395 | -1.53 | -0.311 (inactive) | 0.734 | 0.247 | -1.11 (inactive)
CCC[C@@H]1C=C(C(=O)OCC)[C@H](c2ccccc2)N1S(=O)(=O)c1ccc(C)cc1 | -0.843 (inactive) | 0.316 | -0.0086 (inactive) | 0.979 (inactive) | -0.628 (inactive) | 0.0962 (inactive) | -0.788 | -0.671 (inactive) | -0.646 (inactive) | -0.135 | -1.78 | -0.937 | -2.37 | -1.19 | -2.96 | 3.86 | 0.437 (inactive) | -0.756 | -0.65 | 1.8 (inactive)
O=C1OCCC=C[C@H]2OC34C=CCN(c5ccc(Cl)cc5)C(=O)[C@H]3N(CCO)C(=O)[C@@H]4C12 (stereo not given in full) | -0.232 (inactive) | -0.0501 | 0.773 (inactive) | 0.183 (inactive) | 0.766 (inactive) | 0.355 (inactive) | -0.509 | 1.69 (inactive) | -0.0621 (inactive) | 1.48 | -0.384 | 0.0844 | 0.0509 | 0.739 | -0.165 | -0.28 | 0.296 (inactive) | 0.0137 | 1.29 | 0.519 (inactive)
C=CCNC(=O)[C@H]1[C@@H]2C(=O)O[C@@H](c3ccccc3)[C@@H](c3ccccc3)N2[C@@H](c2ccccc2OCCO)[C@]12C(=O)N(C(=O)OCCOC)c1ccccc12 | -0.557 (inactive) | 0.162 | 2.31 (inactive) | 1.1 (inactive) | -0.337 (inactive) | 0.973 (inactive) | 0.015 | 1.14 (inactive) | 0.676 (inactive) | 0.348 | -1.25 | -0.575 | -1.3 | -3.05 | -3.82 | 0.387 | -0.49 (inactive) | -0.919 | -1.19 | -1.04 (inactive)
COCCOC(=O)N1C(=O)[C@@]2(c3cc(C#Cc4ccc(OC)cc4)ccc31)[C@H](C(=O)N1CCCCCCC1)[C@H]1C(=O)O[C@H](c3ccccc3)[C@H](c3ccccc3)N1[C@@H]2c1ccccc1OCCO | 0.0696 (inactive) | 2.74 | 0.688 (inactive) | 1.36 (inactive) | 0.286 (inactive) | 1.07 (inactive) | -0.17 | 0.0983 (inactive) | -0.0381 (inactive) | 0.724 | -0.198 | 1.05 | 0.383 | -0.197 | -0.417 | 0.617 | 3.29 (inactive) | -0.16 | -0.845 | 0.122 (inactive)
CN(C)C(=O)[C@]1(Cc2ccccc2CN=[N+]=[N-])N=C(c2ccc(OCCCO)cc2)O[C@@H]1c1ccccc1N=[N+]=[N-] | -0.174 (inactive) | 0.413 | 33.2 (active) | 30 (active) | 2.99 (inactive) | 9.81 (active) | -0.0847 | -1.25 (inactive) | 0.807 (inactive) | -0.474 | -0.691 | 0.287 | -0.923 | -1.33 | -2.16 | 0.271 | 2.38 (inactive) | -0.997 | -1.29 | -1.42 (inactive)
CCOC(=O)C[C@H]1[C@H](OC(=O)c2ccc(C(=O)c3ccccc3)cc2)[C@@H](NC(=O)c2ccc3ccccc3c2)c2cc(OCCCO)ccc2N1C(=O)c1ccc2ccccc2n1 | 1.86 (inactive) | 0.23 | 6.29 (inactive) | 1.32 (inactive) | -0.0906 (inactive) | 0.728 (inactive) | 0.154 | 0.412 (inactive) | 0.0963 (inactive) | 1.66 | 1.54 | 0.0263 | 0.664 | 0.393 | -0.693 | 2.63 | 0.978 (inactive) | -0.0974 | 1.75 | 0.298 (inactive)
COC(=O)[C@@]1(Cc2ccccc2CN=[N+]=[N-])COC(c2ccc(OCCCO)cc2)=N1 | -0.156 (inactive) | 0.2 | 23.8 (active) | 9.9 (active) | 4.61 (inactive) | 0.959 (inactive) | 0.202 | -3.07 (inactive) | -0.519 (inactive) | -3.18 | -1.19 | -0.19 | -0.891 | -3.53 | -0.691 | -2.15 | -0.428 (inactive) | -1.01 | 0.515 | -0.657 (inactive)
COC(=O)c1c(CC[C@@H](CO)NC(=O)N[C@@H](Cc2ccccc2)Cn2cc(-c3cncn3C)nn2)oc(C(C)=O)c1C(=O)OC | 0.922 (inactive) | -0.147 | 1.49 (inactive) | -0.182 (inactive) | 1.29 (inactive) | -0.277 (inactive) | 1.22 | -5.64 (inactive) | -2.01 (inactive) | -3.3 | -0.184 | 1.15 | -0.382 | 0.732 | -1.81 | -0.321 | 0.724 (inactive) | -0.442 | -0.322 | -0.208 (inactive)
